Where “and” joins values, the source holds several entries; their conditions need not be identical. Identical values can stand only once. About 2,400 (0.67%) of roughly 360,000 compounds were called active. Many of the other results were omitted from the sample, so actives are more common in it than they were. Unmarked numbers belong to inactive results.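 How the source made its calls: active means compounds whose normalised, plate-corrected inhibition of enzyme fluorescence in the single-dose primary screen is 50% or more; inactive means the rest.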
biological target: Fatty acid synthase (Homo sapiens) (UniProt P49327); assay: inhibition of human FAS-TE enzyme activity – biochemical, fluorescence intensity, uHTS, primary screen (AID 602261); details: recombinant FAS-TE, OMFH fluorogenic substrate, fluorescence endpoint; at 15 µM; active compounds read high;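 further: 0% = DMSO with enzyme and 100% = substrate without enzyme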
Sequence (P49327 whole entry, looked up): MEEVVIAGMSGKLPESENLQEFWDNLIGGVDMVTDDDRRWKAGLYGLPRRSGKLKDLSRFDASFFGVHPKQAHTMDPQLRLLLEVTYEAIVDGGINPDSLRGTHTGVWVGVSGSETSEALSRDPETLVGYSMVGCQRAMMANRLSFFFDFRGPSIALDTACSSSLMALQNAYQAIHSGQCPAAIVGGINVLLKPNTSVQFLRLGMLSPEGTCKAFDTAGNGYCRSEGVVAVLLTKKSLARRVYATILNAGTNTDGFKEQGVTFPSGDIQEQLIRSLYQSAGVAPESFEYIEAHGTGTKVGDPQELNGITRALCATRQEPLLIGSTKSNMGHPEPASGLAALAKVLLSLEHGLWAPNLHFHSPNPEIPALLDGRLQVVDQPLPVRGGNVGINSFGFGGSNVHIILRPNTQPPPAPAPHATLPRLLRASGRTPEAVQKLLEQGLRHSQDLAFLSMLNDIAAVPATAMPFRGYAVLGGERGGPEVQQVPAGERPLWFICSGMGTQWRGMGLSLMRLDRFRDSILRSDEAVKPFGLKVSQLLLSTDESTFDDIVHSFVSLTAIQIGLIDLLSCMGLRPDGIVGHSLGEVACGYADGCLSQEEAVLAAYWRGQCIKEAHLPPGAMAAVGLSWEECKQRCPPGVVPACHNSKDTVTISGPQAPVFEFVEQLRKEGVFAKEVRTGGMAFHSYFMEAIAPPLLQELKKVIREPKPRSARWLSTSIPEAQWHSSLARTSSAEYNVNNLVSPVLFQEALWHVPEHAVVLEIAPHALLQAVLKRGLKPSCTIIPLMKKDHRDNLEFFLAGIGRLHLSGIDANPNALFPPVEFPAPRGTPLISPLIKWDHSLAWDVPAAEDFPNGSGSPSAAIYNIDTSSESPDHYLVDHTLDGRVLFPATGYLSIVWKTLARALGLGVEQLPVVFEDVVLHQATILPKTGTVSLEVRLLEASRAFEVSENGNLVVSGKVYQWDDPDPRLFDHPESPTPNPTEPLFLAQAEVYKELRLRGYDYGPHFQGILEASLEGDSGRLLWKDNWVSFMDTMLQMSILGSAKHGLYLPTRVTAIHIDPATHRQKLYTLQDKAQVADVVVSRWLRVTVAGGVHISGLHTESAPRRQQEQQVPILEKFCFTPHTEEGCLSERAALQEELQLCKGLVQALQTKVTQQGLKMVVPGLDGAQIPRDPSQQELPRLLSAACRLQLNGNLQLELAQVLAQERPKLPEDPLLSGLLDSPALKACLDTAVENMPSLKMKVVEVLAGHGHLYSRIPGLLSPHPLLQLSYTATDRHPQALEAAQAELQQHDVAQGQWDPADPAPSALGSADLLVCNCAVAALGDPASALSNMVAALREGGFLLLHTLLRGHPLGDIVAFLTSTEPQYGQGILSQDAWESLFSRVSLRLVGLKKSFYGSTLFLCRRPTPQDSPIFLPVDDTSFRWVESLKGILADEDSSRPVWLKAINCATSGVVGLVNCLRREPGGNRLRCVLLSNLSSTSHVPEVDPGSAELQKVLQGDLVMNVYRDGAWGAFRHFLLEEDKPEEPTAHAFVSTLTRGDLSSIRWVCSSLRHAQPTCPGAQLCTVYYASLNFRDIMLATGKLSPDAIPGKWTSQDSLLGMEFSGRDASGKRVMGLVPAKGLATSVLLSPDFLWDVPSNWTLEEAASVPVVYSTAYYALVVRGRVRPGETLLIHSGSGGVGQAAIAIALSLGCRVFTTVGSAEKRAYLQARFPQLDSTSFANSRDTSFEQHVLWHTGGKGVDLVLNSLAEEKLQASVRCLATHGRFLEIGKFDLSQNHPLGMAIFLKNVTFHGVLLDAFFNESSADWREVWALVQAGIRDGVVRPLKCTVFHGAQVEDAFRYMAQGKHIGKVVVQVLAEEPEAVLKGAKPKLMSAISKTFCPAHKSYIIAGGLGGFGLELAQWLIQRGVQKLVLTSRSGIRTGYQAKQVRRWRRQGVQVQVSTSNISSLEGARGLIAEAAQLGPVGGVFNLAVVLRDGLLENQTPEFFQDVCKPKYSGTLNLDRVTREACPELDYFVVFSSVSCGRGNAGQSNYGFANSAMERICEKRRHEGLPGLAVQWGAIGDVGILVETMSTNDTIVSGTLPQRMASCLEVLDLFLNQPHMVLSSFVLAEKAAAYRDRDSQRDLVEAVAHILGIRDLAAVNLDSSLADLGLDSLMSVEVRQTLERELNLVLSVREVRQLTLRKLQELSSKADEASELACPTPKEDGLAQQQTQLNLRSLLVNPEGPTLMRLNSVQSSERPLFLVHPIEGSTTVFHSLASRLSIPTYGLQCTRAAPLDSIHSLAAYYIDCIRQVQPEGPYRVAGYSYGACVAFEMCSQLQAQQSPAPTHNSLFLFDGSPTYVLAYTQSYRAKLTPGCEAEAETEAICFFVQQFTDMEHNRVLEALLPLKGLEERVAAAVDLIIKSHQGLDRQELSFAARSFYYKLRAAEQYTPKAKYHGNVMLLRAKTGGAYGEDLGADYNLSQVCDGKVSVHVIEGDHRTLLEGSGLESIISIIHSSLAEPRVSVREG

Row | Compound | inhibition
1 | O=C(CCCl)Nc1ccc(S(=O)(=O)NCc2ccco2)cc1 | -1.3%
2 | CN1CCN(Cc2nc3c(c(=O)n(C)c(=O)n3C)n2Cc2cccc3ccccc23)CC1 | 17.2%
3 | O=C(C[C@H]1C[C@H](C(=O)N2CCOCC2)[C@@]2(CCC3CCCC3)c3[nH]c4ccc(Cl)cc4c3CCN2C1=O)NCc1ccco1 | 88.8% (active)
4 | COCc1c(N)c(C)nc(Cl)c1C#N | -5.4%
5 | O=C(N/N=C/c1cc([N+](=O)[O-])ccc1O)/C(=C\c1cccs1)NC(=O)c1ccccc1 | 56.5% (active)
6 | CCOc1ccc(Nc2nc(Cl)nc(N3CCN(c4ccc(OC)cc4)CC3)n2)cc1 | 57.9% (active)
7 | O=S(=O)(c1cnccc1N1CCN(/N=C/c2ccc(Br)cc2)CC1)N1CCCCC1 | 31.4%
8 | COC(=O)c1cc(Oc2ccc(S(=O)(=O)N3CCOCC3)cc2[N+](=O)[O-])cc(C(=O)OC)c1 | 38.3%
9 | COc1ccccc1CNC(=O)CCCn1c(=O)c2ccccc2n(CC(=O)NC2CCCC2)c1=O | -7.6%
10 | CC(NS(=O)(=O)c1ccc(Cl)cc1)C(=O)Nc1ccc2c(c1)OCCO2 (centres undefined) | -2.1%
11 | O=C(O)c1ccccc1-c1ccccc1C(=O)Nc1ccccc1Br | -0.4%
12 | COCC1CCN(C(=O)C2CCC(=O)N(Cc3cccc(C(F)(F)F)c3)C2)CC1 (centres undefined) | -6.2%
13 | Cc1ccc([C@H]2N[C@]3(CCCN(CC4CCCCC4)C3=O)[C@H]3C(=O)N(Cc4ccccc4)C(=O)[C@@H]23)cc1 | 21.4%
14 | Cc1ccc(C(=O)C(=S)N2CCOCC2)cc1 | -7.7%
15 | Cc1ccccc1-c1nc(CS(=O)(=O)CC(=O)N2CCc3ccccc3C2)c(C)o1 | 10%
16 | O=C(Cc1ccc([N+](=O)[O-])cc1)NCCc1ccc2c(c1)OCO2 | 18.8%
17 | COc1ccc(C2CC(=O)n3c(nc4ccccc43)S2)cc1OC (centres undefined) | -161%
18 | CCN1C(=O)[C@H]2[C@@H](c3ccc(SC4CCCCC4)c(OC)c3)N[C@@](Cc3ccccc3)(C(=O)OC)[C@H]2C1=O | 63.1% (active)
19 | CCCN1Cc2cccc(C(=O)NCc3ccccc3)c2C1=O | -0.8%
20 | COc1cc(/C=C/c2ccc(/C=C/c3cc(OC)c(OC)c(OC)c3)cc2)cc(OC)c1OC | 8.2%
21 | CC[C@]12c3[nH]c4ccc(Cl)cc4c3CCN1C(=O)[C@@H](CC(=O)NCCCOC)C[C@@H]2C(=O)N1CCN(C(=O)C2CC2)CC1 | -5.2%
22 | Cc1cc(C)c2c(=O)n3c(nc2c1)C(CC(C)C)NC(=O)c1cc2ccccc2cc1-3 (centres undefined) | 2.3%
23 | CSCCC(NC(=O)c1cc([N+](=O)[O-])cc([N+](=O)[O-])c1)c1nc2ccccc2[nH]1 (centres undefined) | 32.8%

Row | Compound | inhibition
24 | O=C(NCC(O)c1ccc([N+](=O)[O-])cc1)C1CCCCC1 (centres undefined) | -3.9%
25 | O=C(CCl)Nc1ccc(Sc2ccc(NC(=O)CCl)cc2)cc1 | 2.8%
26 | COCCn1c(CN2CCC(Cc3ccccc3)CC2)nc2c1c(=O)n(C)c(=O)n2C | 53.4% (active)
27 | CCOC(=O)c1ccc(-c2ccc3ncnc(N(C)Cc4sccc4C)c3c2)o1 | 26.5%
28 | CN1CCN(S(=O)(=O)c2ccc(Nc3ccc(F)cc3)nc2)CC1 | -0.3%
29 | CCCc1cc(-c2nc(-c3ccc(C)cc3)cs2)ccn1 | 56.3% (active)
30 | CC(C)C[C@H](NC(=O)NCCc1ccc(Cl)cc1)C(=O)O | -6.2%
31 | CC1CCN(c2ccc(C(=O)NCc3ccc4c(c3)OCO4)cc2[N+](=O)[O-])CC1 | 13.7%
32 | Cc1cccc(N=C2SC(C)CN2C(=O)CN2C(=O)NC3(CCCC3)C2=O)c1 (centres undefined) | 3.9%
33 | CC(C)(C)OC(=O)NCCCCCNC(=O)c1nc[nH]c1C(=O)NCc1ccccc1 | 8.2%
34 | Cc1cc(C)n2nc(CNS(=O)(=O)c3c(F)c(F)c(F)c(F)c3F)nc2n1 | 12.1%
35 | O=[N+]([O-])c1ccc(CN2CC(N3CCC(c4ccccc4)CC3)CS2(=O)=O)cc1 (centres undefined) | 69.8% (active)
36 | O=C(NC1CCCC1)C1c2ccccc2OCC(=O)N1Cc1ccccc1 (centres undefined) | -7.8%
37 | CCn1c(SCC(=O)Nc2cccc(F)c2)nnc1-c1cc2cc(Br)ccc2o1 | -5.5%
38 | O=C(NCCCn1ccnc1)C(=O)NCC1OCCN1S(=O)(=O)c1cc(F)ccc1F (centres undefined) | -10.1%
39 | CN(C)c1ccc(/C=C/C(=O)c2ccc(C(C)(C)C)cc2)cc1[N+](=O)[O-] | 74.2% (active)
40 | C[n+]1cc(-c2ccccc2)oc1-c1ccccc1 | -4.9%
41 | CSCCC(NC(=O)COc1ccccc1)C(=O)OCC(=O)c1cc2ccccc2o1 (centres undefined) | 70.7% (active)
42 | Cc1ccc(Nc2cc(C)nc3c(C)ccc([N+](=O)[O-])c23)cc1 | 25%
43 | CCOC(=O)c1nn(-c2cccc(C)c2)cc1C(=O)c1ccccc1 | 17.5%
44 | CC(C)CNC(=O)COC(=O)/C=C/c1ccco1 | -7.5%
45 | CCOC(=O)N1CCN(Cc2nc3c(c(=O)n(C)c(=O)n3C)n2Cc2ccccc2)CC1 | 4%
46 | CC(=O)Nc1ccc2c3c(ccc([N+](=O)[O-])c13)CC2 | -4%

Row | Compound | inhibition
47 | COc1cc(/C=C(/NC(=O)c2ccc(Cl)cc2Cl)C(=O)O)cc(OC)c1OC | 0.9%
48 | CC(=O)c1sc(N)nc1C | -11.2% and -7.8%
49 | COc1ccc(Br)c(Cn2c(C)c(C(=O)NCc3cccs3)sc2=O)c1 | 19.7%
50 | O=C(Nc1cccc(-n2cnnn2)c1)c1cccnc1 | -7.9%
51 | COc1ccc(S(=O)(=O)N2CCOCC2)cc1NC(=O)COc1ccccc1 | 2.1%
52 | CCCCNC(=O)CCn1c(=O)c2ccccc2n(Cc2cc(C)ccc2C)c1=O | -13.3%
53 | Nc1cc(OC(=O)c2ccccc2Br)nn1S(=O)(=O)c1ccccc1 | 5.4%
54 | CCN1CCN(c2ccc([N+](=O)[O-])cc2C(=O)c2ccc(Cl)cc2)CC1 | 24.4%
55 | COc1ccc([N+](=O)[O-])cc1NC(=O)CC1SC(=Nc2cccc(C)c2C)N(/N=C(\C)c2ccc(C)cc2)C1=O (centres undefined) | 75.8% (active)
56 | CCCNC(=O)COc1coc(CN2CCN(Cc3ccccc3)CC2)cc1=O | -9.4%
57 | CC(C)Oc1ccc(CN2CCC2(C)C(=O)NCc2ccc(C(F)(F)F)cc2)cc1 (centres undefined) | 34.4%
58 | O=C(NCCCCc1ccccc1)C1CC(c2ccc([N+](=O)[O-])cc2)=NO1 (centres undefined) | 54.2% (active)
59 | COc1ccc(C2CC(c3ccccc3)=NN2C(=O)CSc2nccc(=O)[nH]2)cc1 (centres undefined) | -5.6%
60 | CCc1ccc(C(=O)CSc2nnc(C)c(=O)[nH]2)cc1 | -4.7%
61 | COc1cc(/C=C/C(=O)Nc2ccc(OC)c(S(=O)(=O)N3CCOCC3)c2)ccc1OCC#N | -0.4%
62 | CCCCOC(=O)CNc1nnc(SCC(=O)OCC)[nH]c1=O | 50.2% (active)
63 | CCCCCOC(=O)c1ccc(N2C(=O)C3C4C=CC(C4)C3C2=O)cc1 (centres undefined) | 83.5% (active)
64 | COc1ccc(S(=O)(=O)N2CCCCC2)cc1NC(=O)c1cc([N+](=O)[O-])ccc1N1CCOCC1 | 86.5% (active)
65 | CC(C)CC(=O)c1c[nH]c(C(=O)NCc2ccccc2)c1 | -3.6%
66 | O=C1OCCN1C(=O)[C@H]1[C@H](c2ccc(F)cc2)C(c2ccccc2)=NN1c1ccc(Br)cc1 | 46.2%
67 | COc1cccc(NC(=O)C2c3cc(OC)c(OC)cc3C(=O)N(C)C2c2cccnc2)c1 (centres undefined) | -9.1%
68 | O=C(NC(=S)NC1CCS(=O)(=O)C1)c1cccc([N+](=O)[O-])c1 (centres undefined) | -3.5%
69 | Cc1cccc(OCC(=O)OCC(=O)Nc2ccc(Cl)cn2)c1 | -6.1%

Row | Compound | inhibition
70 | CC(/C=C/c1ccccc1)=N\NC(=O)C1CC1(C)c1ccccc1 (centres undefined) | 20%
71 | CCN(CC)CCNC(=O)c1ccc(NS(=O)(=O)c2ccc3c(c2)OCCO3)cc1 | -4.3%
72 | O=C(Nc1cccc(Cl)c1)c1cc([N+](=O)[O-])ccc1N1CCN(CCO)CC1 | 68.1% (active)
73 | O=C1c2cccc(OCC(=O)N3N=C(c4cccs4)CC3c3ccc(F)cc3)c2CCN1Cc1ccccc1 (centres undefined) | 30.6%
74 | O=C1[C@H]2[C@@H](c3ccc(Cl)cc3)N3C(=O)N(c4cccc(F)c4)C(=O)[C@@]3(Cc3ccccc3)[C@H]2C(=O)N1C1CCCCC1 | 92.2% (active)
75 | COc1ccc(-c2cc(=O)oc3cc(OCC(=O)N(C)C4CCS(=O)(=O)C4)ccc23)cc1 (centres undefined) | -3.1%
76 | O=C(Nc1ccccc1Cl)/C(Cl)=C(\Cl)S(=O)c1ccccc1 (centres undefined) | 73.7% (active)
77 | CCc1nc2ccc(C(=O)N(C)Cc3ccco3)cn2c1N(C)C(=O)Cc1ccccc1 | -8%
78 | Cc1cc(C)c2nc(-c3cccnc3)cc(C(=O)Nc3ccc(S(=O)(=O)Nc4onc(C)c4C)cc3)c2c1 | -0.1%
79 | C/C(=N\Nc1nc(N2CCOCC2)nc(N2CCOCC2)n1)c1ccc([N+](=O)[O-])cc1 | 57.8% (active)
80 | Cc1nnc(SCc2ccc(C(=O)c3ccc(Cl)cc3)o2)n1-c1ccccc1 | 2.7%
81 | CC1CCN(c2oc(-c3ccccc3F)nc2C#N)CC1 | 20.3%
82 | COc1cc2c(=O)n(C)c3ccccc3c2cc1OC | -3.2%
83 | CCOc1cc(/C=N/NC(=O)OC)ccc1OCCSc1ccc(Cl)cc1 | -4.3%
84 | O=S(=O)(Nc1cccc(Oc2ccc(Cl)cc2)n1)c1ccc(F)cc1 | 8.1%
85 | CN1C(C(=O)NCc2ccco2)CC2Cn3c(nc4ccccc43)C21 (centres undefined) | -11.9%
86 | Cc1ccc(CNC(=O)C2CC(c3ccccc3[N+](=O)[O-])=NO2)o1 (centres undefined) | -5.1%
87 | CCOc1ccccc1N(CC(=O)NC1CCCCC1)C(=O)CCCC(=O)Nc1ccccn1 | -7.1%
88 | O=C(COc1ccccc1F)NNC(=O)c1ccc(N2CCCCC2)c([N+](=O)[O-])c1 | 4.2%
89 | COc1ccc(CN2[C@@H](CC(=O)O)c3cc(F)ccc3S2(=O)=O)cc1 | -9.9%

Source: PubChem BioAssay AID602261 (Sanford-Burnham Center for Chemical Genomics, 2012)
